Growth data for 38 compounds are collected here from PubChem BioAssay (NCI).

About 83,000 compounds went through this panel and 20% of them were active in at least one assay; those are over-represented in the sample as a whole.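 Method: cells in 96-well plates; compound added at one concentration; 48 h incubation; percent growth measured; values under 10 scored active.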 Unmarked numbers belong to inactive results. Active and inactive are the calls of the source.

In one assay the test system is NCI-H23 lung. Put plainly: NCI-60 one-dose screen, 48 h (100 = growth as untreated, 0 = no growth, -100 = all killed). The following applies: 10 µM unless noted.
In the case of `CCCC(=O)CC(C)=O.CCCC(=O)CC(C)=O.[Cu]`, the growth is 97.3%.

For `COc1cc(C(C)n2cc(-c3ccccc3)nn2)ccc1OC1CCCCC1` (stereo unspecified), the growth is 47.7%.

Consider `NC1(N2SC(S)=C3CCCC=C32)CCCCC1`, for which the growth is 105%.

Turning to `CCN1CCN(c2cc(C)c3cc(NC(=O)c4ccc(OC)c(OC)c4)ccc3n2)CC1`, the growth is 58.2%.

For the compound `CC(C)[C@H](NC(=O)Cn1cc(C(=O)O)nn1)C(=O)O`, the growth is 97.3%.

With `C=C[C@@H]1CCC/C=C/[C@@H]2C[C@H](O)C[C@H]2[C@H](O)/C=C/C(=O)O1`, the growth is 5.64% (active).

`COc1ccc(Nc2nc(N/N=C/c3ccc(O)cc3)nc(Nc3ccc([N+](=O)[O-])cc3)n2)cc1`: the growth is 103%.

On to `Cc1ccc(CN2CCC(C(=O)Nc3ccc(-c4cc5ccccc5[nH]4)cc3)CC2)o1`, for which the growth is 69.6%.

In the case of `O=C(Nc1ccc(N2CCNCC2)cc1)c1[nH]ncc1Nc1cc(Oc2ccccc2)ncn1`, the growth is 20.6%.

As to `CN1C(=O)N(C)C2C1NN=c1s/c(=C\c3ccc([N+](=O)[O-])cc3)c(=O)n12` (stereo unspecified), the growth was 87.3%.

Turning to `Nc1ccc(-c2nc3cc(Oc4ccc(Oc5ccc6[nH]c(-c7ccc(N)cc7)nc6c5)cc4)ccc3[nH]2)cc1`, the growth is 78.6%.

Regarding `COc1cccc2cc(N(C)c3nc(C)nc4ccsc34)ccc12`, the growth was 22.3%.

Consider `COc1cc(/C=C2\CCC/C(=C\c3cc(CN4CCCCC4)c(O)c(OC)c3)C2=O)cc(CN2CCCCC2)c1O`, for which the growth was 74.6%.

`CCOC(=O)C1=C(C)N=c2s/c(=C\c3ccccc3O)c(=O)n2C1c1ccc(OC)c2ccccc12` (stereo unspecified): the growth is 82.3%.

Consider `CCN1C(=O)N(CC)C2Nn3c(s/c(=C4\C(=O)N(C(C)C)c5ccccc54)c3=O)=NC21` (stereo unspecified), for which the growth was 36.6%.

As for `Cc1c(-c2csc(-n3nc(C(F)(F)F)cc3C(F)(F)F)n2)no[n+]1[O-]`, the growth was 98.4%.

For the compound `CC1(O)COCCCCOc2c(CN)cccc2NC(=O)c2nc(cnc2N)-c2ccc(cc2)S(=O)(=O)C(C)(C)C1` (stereo unspecified), the growth is -66.7% (active).

As for `COc1nc2c(c(=O)n1C)N=C1c3ccccc3C(=O)C1C(c1ccccc1)N2` (stereo unspecified), the growth was 94.1%.

With `CS(=O)(=O)Nc1ccc(C(=O)NC(C(=O)NO)c2ccc(-c3cccc(F)c3)cc2)cc1` (stereo unspecified), the growth is 45.6%.

For `COc1cc(C(=O)Nc2ccc(-c3nc4ccccc4[nH]3)cc2)cc(OC)c1OC`, the growth was 72.6%.

Turning to `Fc1ccc(Oc2ccc(Nc3ncnc4onc(-c5ccccc5)c34)cc2)cc1`, the growth was 104%.

In the case of `CC1=C(CC(=O)c2cccc([N+](=O)[O-])c2)C(=O)c2ccccc2C1=O`, the growth was -24.9% (active).

`COc1ccc(Cn2cc(Cn3c(=O)c(-c4nc5ccccc5[nH]4)cc4ccccc43)nn2)c(OC)c1OC`: the growth was 4.71% (active).

Take `COc1ccc(Cn2c(Br)c3c(c2Br)-c2nc(N)sc2CC3)cc1`: the growth was 57.3%.

Turning to `O=C(N/N=C/c1ccccc1O)C(=O)Nc1ccc(F)cc1`, the growth was 57.7%.

On to `CCOc1ccc(Nc2ccnc3cc(Cl)ccc23)cc1`, for which the growth is -3.27% (active).

As for `COc1cc(/C=C2\CN(C)C/C(=C\c3cc(CN4CCCC4)c(O)c(OC)c3)C2=O)cc(CN2CCCC2)c1O`, the growth is 52.2%.

As for `CCOC(=O)c1cnc2c(C)cccc2c1Nc1ccc(C(C)=O)cc1`, the growth is 32.1%.

`COc1cc(C(=O)O/N=C(\N)Cc2cccc3ccccc23)cc(OC)c1OC`: the growth was 80.7%.

In the case of `Nc1ncnc(N)c1NC(=O)c1ccc(OCc2ccccc2)cc1`, the growth is 105%.

In the case of `O=C1C(=O)c2c(ccc3ccccc23)-c2ccccc21`, the growth is -48.4% (active).

`CCOC(=O)c1sc(-c2ccc(OS(=O)(=O)c3cccs3)c(C=O)c2)nc1C`: the growth is 11.4%.

Take `O=c1oc2ccc(F)cc2c(=O)n1-c1ccc(Cl)cc1F`: the growth is 4.57% (active).

Consider `Cc1ccc(C)c(-c2csc(Nc3ccc(C)c(C)c3)n2)c1`, for which the growth was 57%.

As for `Nc1ccc(-n2c(=O)oc3ccc(Cl)cc3c2=O)c(Cl)c1`, the growth was -4.26% (active).

In the case of `c1ccc(-c2ccc(-c3nc4ccccc4[nH]3)cc2)cc1`, the growth is 94%.

Regarding `COc1ccc(-c2nc(-c3ccccn3)c(-c3ccccn3)n2CC(C)C)cc1OC1CCCC1`, the growth is 31.2%.

Regarding `CN(C)c1ccc(N=Cc2ccc(N3CCOCC3)cc2)cc1`, the growth is 68.5%.

The next assay has as its system NCI-H322M lung. The description is as above. The following applies: 10 µM unless noted.
Take `CCCC(=O)CC(C)=O.CCCC(=O)CC(C)=O.[Cu]`: the growth was 99.5%.

As for `COc1cc(C(C)n2cc(-c3ccccc3)nn2)ccc1OC1CCCCC1` (stereo unspecified), the growth is 78.1%.

Regarding `NC1(N2SC(S)=C3CCCC=C32)CCCCC1`, the growth is 99.8%.

Regarding `CCN1CCN(c2cc(C)c3cc(NC(=O)c4ccc(OC)c(OC)c4)ccc3n2)CC1`, the growth is 50.7%.

On to `CC(C)[C@H](NC(=O)Cn1cc(C(=O)O)nn1)C(=O)O`, for which the growth is 99.9%.

For the compound `C=C[C@@H]1CCC/C=C/[C@@H]2C[C@H](O)C[C@H]2[C@H](O)/C=C/C(=O)O1`, the growth was 38.3%.

In the case of `COc1ccc(Nc2nc(N/N=C/c3ccc(O)cc3)nc(Nc3ccc([N+](=O)[O-])cc3)n2)cc1`, the growth was 110%.

On to `Cc1ccc(CN2CCC(C(=O)Nc3ccc(-c4cc5ccccc5[nH]4)cc3)CC2)o1`, for which the growth is 95.1%.

`O=C(Nc1ccc(N2CCNCC2)cc1)c1[nH]ncc1Nc1cc(Oc2ccccc2)ncn1`: the growth is -5.19% (active).

`CN1C(=O)N(C)C2C1NN=c1s/c(=C\c3ccc([N+](=O)[O-])cc3)c(=O)n12` (stereo unspecified): the growth is 85.4%.

As for `Nc1ccc(-c2nc3cc(Oc4ccc(Oc5ccc6[nH]c(-c7ccc(N)cc7)nc6c5)cc4)ccc3[nH]2)cc1`, the growth was 118%.

For the compound `COc1cccc2cc(N(C)c3nc(C)nc4ccsc34)ccc12`, the growth was 49.8%.

In the case of `COc1cc(/C=C2\CCC/C(=C\c3cc(CN4CCCCC4)c(O)c(OC)c3)C2=O)cc(CN2CCCCC2)c1O`, the growth was 85.9%.

On to `CCOC(=O)C1=C(C)N=c2s/c(=C\c3ccccc3O)c(=O)n2C1c1ccc(OC)c2ccccc12` (stereo unspecified), for which the growth is 10.5%.

`CCN1C(=O)N(CC)C2Nn3c(s/c(=C4\C(=O)N(C(C)C)c5ccccc54)c3=O)=NC21` (stereo unspecified): the growth was 61.3%.

As to `Cc1c(-c2csc(-n3nc(C(F)(F)F)cc3C(F)(F)F)n2)no[n+]1[O-]`, the growth was 98.8%.

`CC1(O)COCCCCOc2c(CN)cccc2NC(=O)c2nc(cnc2N)-c2ccc(cc2)S(=O)(=O)C(C)(C)C1` (stereo unspecified): the growth is -1.9% (active).

On to `COc1nc2c(c(=O)n1C)N=C1c3ccccc3C(=O)C1C(c1ccccc1)N2` (stereo unspecified), for which the growth is 104%.

With `CS(=O)(=O)Nc1ccc(C(=O)NC(C(=O)NO)c2ccc(-c3cccc(F)c3)cc2)cc1` (stereo unspecified), the growth was 53.5%.

For `COc1cc(C(=O)Nc2ccc(-c3nc4ccccc4[nH]3)cc2)cc(OC)c1OC`, the growth is 94.5%.

Take `Fc1ccc(Oc2ccc(Nc3ncnc4onc(-c5ccccc5)c34)cc2)cc1`: the growth is 87.9%.

Regarding `CC1=C(CC(=O)c2cccc([N+](=O)[O-])c2)C(=O)c2ccccc2C1=O`, the growth is 68.7%.

For `COc1ccc(Cn2cc(Cn3c(=O)c(-c4nc5ccccc5[nH]4)cc4ccccc43)nn2)c(OC)c1OC`, the growth is 18%.

Consider `COc1ccc(Cn2c(Br)c3c(c2Br)-c2nc(N)sc2CC3)cc1`, for which the growth was 66.6%.

For the compound `O=C(N/N=C/c1ccccc1O)C(=O)Nc1ccc(F)cc1`, the growth was 26.6%.

`CCOc1ccc(Nc2ccnc3cc(Cl)ccc23)cc1`: the growth was -0.617% (active).

In the case of `COc1cc(/C=C2\CN(C)C/C(=C\c3cc(CN4CCCC4)c(O)c(OC)c3)C2=O)cc(CN2CCCC2)c1O`, the growth was 84.7%.

In the case of `CCOC(=O)c1cnc2c(C)cccc2c1Nc1ccc(C(C)=O)cc1`, the growth was 42.7%.

For the compound `COc1cc(C(=O)O/N=C(\N)Cc2cccc3ccccc23)cc(OC)c1OC`, the growth is 18.1%.

On to `Nc1ncnc(N)c1NC(=O)c1ccc(OCc2ccccc2)cc1`, for which the growth is 100%.

Turning to `O=C1C(=O)c2c(ccc3ccccc23)-c2ccccc21`, the growth was 50.5%.

Regarding `CCOC(=O)c1sc(-c2ccc(OS(=O)(=O)c3cccs3)c(C=O)c2)nc1C`, the growth was 47.3%.

For `O=c1oc2ccc(F)cc2c(=O)n1-c1ccc(Cl)cc1F`, the growth was 7.62% (active).

Take `Cc1ccc(C)c(-c2csc(Nc3ccc(C)c(C)c3)n2)c1`: the growth was 91.1%.

As to `Nc1ccc(-n2c(=O)oc3ccc(Cl)cc3c2=O)c(Cl)c1`, the growth was -2.46% (active).

For `c1ccc(-c2ccc(-c3nc4ccccc4[nH]3)cc2)cc1`, the growth is 98.9%.

In the case of `COc1ccc(-c2nc(-c3ccccn3)c(-c3ccccn3)n2CC(C)C)cc1OC1CCCC1`, the growth was 9.32% (active).

`CN(C)c1ccc(N=Cc2ccc(N3CCOCC3)cc2)cc1`: the growth was 106%.
